Test results published in publication PMC7862700, “An all-to-all approach to the identification of sequence-specific readers for epigenetic DNA modifications on cytosine”.

How the values were obtained:
Assay in all cases: DAPPL (digital affinity profiling via proximity ligation, sequencing); 10 mM Tris-HCl pH 7.5, 50 mM NaCl, 1 mM DTT, 4% glycerol, room temperature, 30 min; GST-TFs on glutathione beads, 16-mer random dsDNA library, 0.1% formaldehyde crosslink after washing; high values mean tight binding
Conditions in all cases: protein: recombinant; tags: N-terminal GST; dsDNA, one strand shown
ELK3 = target: T1, ELK3 (Homo sapiens, UniProt P41970 1-407)
T1 sequence: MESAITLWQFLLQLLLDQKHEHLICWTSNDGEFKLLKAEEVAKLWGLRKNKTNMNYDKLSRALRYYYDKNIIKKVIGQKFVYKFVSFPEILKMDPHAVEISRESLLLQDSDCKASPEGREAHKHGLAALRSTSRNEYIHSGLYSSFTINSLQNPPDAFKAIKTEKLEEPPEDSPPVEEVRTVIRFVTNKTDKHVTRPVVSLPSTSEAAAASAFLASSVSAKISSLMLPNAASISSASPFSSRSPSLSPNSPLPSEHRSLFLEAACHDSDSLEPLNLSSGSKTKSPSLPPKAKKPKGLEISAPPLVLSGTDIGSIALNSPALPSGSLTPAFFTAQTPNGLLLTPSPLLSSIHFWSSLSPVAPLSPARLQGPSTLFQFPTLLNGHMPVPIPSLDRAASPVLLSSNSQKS
Method in brief: (§1)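 A tag-only sample was pooled with DNA-barcoded human transcription factors that had been expressed in yeast as GST fusions and captured on glutathione beads. The pools were incubated for 30 min at room temperature with 200 nmole of a random double-stranded 16-mer DNA library in Tris/NaCl/DTT/glycerol buffer, then washed, crosslinked with 0.1% formaldehyde, proximity-ligated (BsaI/T4 ligase, 1 h, 37 °C), PCR-amplified and sequenced on an Illumina NextSeq500. Binding signal is each hexamer's read frequency for a factor divided by its frequency for the tag-only sample.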

SPIC = target: T2, SPIC (Homo sapiens, UniProt Q8N5J4 1-248)
T2 sequence: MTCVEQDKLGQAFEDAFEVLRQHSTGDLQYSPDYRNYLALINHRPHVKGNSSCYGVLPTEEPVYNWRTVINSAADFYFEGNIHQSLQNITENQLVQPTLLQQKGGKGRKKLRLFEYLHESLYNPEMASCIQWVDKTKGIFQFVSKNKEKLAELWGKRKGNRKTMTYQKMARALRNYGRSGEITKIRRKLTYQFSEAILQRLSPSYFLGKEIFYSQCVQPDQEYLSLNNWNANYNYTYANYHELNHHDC
Method in brief: as §1

SPDEF = target: T3, SPDEF (Homo sapiens, UniProt O95238 1-335)
T3 sequence: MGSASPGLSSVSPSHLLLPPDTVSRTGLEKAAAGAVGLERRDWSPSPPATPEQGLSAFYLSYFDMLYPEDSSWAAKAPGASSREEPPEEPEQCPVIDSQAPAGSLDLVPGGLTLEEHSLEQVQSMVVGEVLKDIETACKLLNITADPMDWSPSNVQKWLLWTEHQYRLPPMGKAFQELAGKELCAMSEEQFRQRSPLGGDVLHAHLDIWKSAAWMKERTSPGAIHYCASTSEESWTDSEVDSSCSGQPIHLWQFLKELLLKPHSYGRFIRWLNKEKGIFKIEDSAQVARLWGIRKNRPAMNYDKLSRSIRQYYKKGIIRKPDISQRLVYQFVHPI
Method in brief: as §1

ELF5 = target: T4, ELF5 (Homo sapiens, UniProt Q9UKW6-2 1-255)
T4 sequence: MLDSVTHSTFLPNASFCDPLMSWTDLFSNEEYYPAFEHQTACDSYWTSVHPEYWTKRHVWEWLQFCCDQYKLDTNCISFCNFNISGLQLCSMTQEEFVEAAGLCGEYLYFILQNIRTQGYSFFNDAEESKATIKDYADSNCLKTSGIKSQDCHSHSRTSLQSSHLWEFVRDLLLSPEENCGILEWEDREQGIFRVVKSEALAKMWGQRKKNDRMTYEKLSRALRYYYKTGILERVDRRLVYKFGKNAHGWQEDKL
Method in brief: as §1

CRX = CRX (Homo sapiens, UniProt O43186 1-299)
Method in brief: as §1

ELK4 = target: T5, ELK4 (Homo sapiens, UniProt P28324-2 1-405)
T5 sequence: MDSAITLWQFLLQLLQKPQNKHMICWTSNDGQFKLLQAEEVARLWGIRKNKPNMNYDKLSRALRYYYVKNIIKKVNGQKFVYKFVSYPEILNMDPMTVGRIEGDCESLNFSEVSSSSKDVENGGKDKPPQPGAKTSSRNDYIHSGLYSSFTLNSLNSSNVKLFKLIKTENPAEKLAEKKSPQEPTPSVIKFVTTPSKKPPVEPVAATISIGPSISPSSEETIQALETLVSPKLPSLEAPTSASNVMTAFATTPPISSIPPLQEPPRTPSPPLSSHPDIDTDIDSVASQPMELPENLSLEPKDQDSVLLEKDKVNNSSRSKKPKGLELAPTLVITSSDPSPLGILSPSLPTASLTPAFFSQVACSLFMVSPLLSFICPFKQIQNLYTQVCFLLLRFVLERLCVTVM
Method in brief: as §1

CRX, sequence (O43186 whole entry): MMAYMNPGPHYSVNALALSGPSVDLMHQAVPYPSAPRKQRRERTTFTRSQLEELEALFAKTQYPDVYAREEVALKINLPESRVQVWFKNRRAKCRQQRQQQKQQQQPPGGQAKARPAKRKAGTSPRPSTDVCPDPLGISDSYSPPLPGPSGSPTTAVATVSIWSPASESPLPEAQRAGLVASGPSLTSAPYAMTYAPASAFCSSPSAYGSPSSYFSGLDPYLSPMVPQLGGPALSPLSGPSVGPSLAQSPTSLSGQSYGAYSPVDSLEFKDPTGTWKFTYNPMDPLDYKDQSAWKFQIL

| Sequence | binding signal (ELK3) | binding signal (SPIC) | binding signal (SPDEF) | binding signal (ELF5) | binding signal (CRX) | binding signal (ELK4) |
| --- | --- | --- | --- | --- | --- | --- |
| AACGGA | 1.13 fold enrichment (6-mer frequency, TF over GST control) | 1.04 fold enrichment (6-mer frequency, TF over GST control) | 1.23 fold enrichment (6-mer frequency, TF over GST control) | 1.11 fold enrichment (6-mer frequency, TF over GST control) | – | – |
| CGGATC | – | 1.02 fold enrichment (6-mer frequency, TF over GST control) | 1.67 fold enrichment (6-mer frequency, TF over GST control) | 1.05 fold enrichment (6-mer frequency, TF over GST control) | 1.21 fold enrichment (6-mer frequency, TF over GST control) | – |
| ATTGGC | 1.16 fold enrichment (6-mer frequency, TF over GST control) | – | 1.12 fold enrichment (6-mer frequency, TF over GST control) | 1.08 fold enrichment (6-mer frequency, TF over GST control) | 1.07 fold enrichment (6-mer frequency, TF over GST control) | 1.06 fold enrichment (6-mer frequency, TF over GST control) |
| TGTAAC | 1.2 fold enrichment (6-mer frequency, TF over GST control) | – | 1.23 fold enrichment (6-mer frequency, TF over GST control) | 1.21 fold enrichment (6-mer frequency, TF over GST control) | – | 1.37 fold enrichment (6-mer frequency, TF over GST control) |
| AGTGCC | 1.05 fold enrichment (6-mer frequency, TF over GST control) | 1.19 fold enrichment (6-mer frequency, TF over GST control) | – | – | – | – |
| GTTGCG | 1.01 fold enrichment (6-mer frequency, TF over GST control) | 1.23 fold enrichment (6-mer frequency, TF over GST control) | – | 1.02 fold enrichment (6-mer frequency, TF over GST control) | – | 1.01 fold enrichment (6-mer frequency, TF over GST control) |
| CATGCA | 1.02 fold enrichment (6-mer frequency, TF over GST control) | – | 1.13 fold enrichment (6-mer frequency, TF over GST control) | 1.01 fold enrichment (6-mer frequency, TF over GST control) | – | 1.05 fold enrichment (6-mer frequency, TF over GST control) |
| GTCCGC | 1.1 fold enrichment (6-mer frequency, TF over GST control) | 1.21 fold enrichment (6-mer frequency, TF over GST control) | 1.07 fold enrichment (6-mer frequency, TF over GST control) | 1.07 fold enrichment (6-mer frequency, TF over GST control) | – | 1.09 fold enrichment (6-mer frequency, TF over GST control) |
| CCCGGT | – | 1.07 fold enrichment (6-mer frequency, TF over GST control) | 1.11 fold enrichment (6-mer frequency, TF over GST control) | 1.05 fold enrichment (6-mer frequency, TF over GST control) | – | 1.13 fold enrichment (6-mer frequency, TF over GST control) |
| GTCCTG | 1.05 fold enrichment (6-mer frequency, TF over GST control) | 1.3 fold enrichment (6-mer frequency, TF over GST control) | 1.34 fold enrichment (6-mer frequency, TF over GST control) | 1.3 fold enrichment (6-mer frequency, TF over GST control) | – | – |
| GCAACC | 1.09 fold enrichment (6-mer frequency, TF over GST control) | 1.09 fold enrichment (6-mer frequency, TF over GST control) | 1.13 fold enrichment (6-mer frequency, TF over GST control) | 1.02 fold enrichment (6-mer frequency, TF over GST control) | – | – |
| GTAGTT | – | 1.05 fold enrichment (6-mer frequency, TF over GST control) | 1.05 fold enrichment (6-mer frequency, TF over GST control) | 1.07 fold enrichment (6-mer frequency, TF over GST control) | – | 1.1 fold enrichment (6-mer frequency, TF over GST control) |
| GTTATA | 1.06 fold enrichment (6-mer frequency, TF over GST control) | 1.15 fold enrichment (6-mer frequency, TF over GST control) | 1.03 fold enrichment (6-mer frequency, TF over GST control) | – | 1.08 fold enrichment (6-mer frequency, TF over GST control) | – |
| AGTGAC | – | 1.04 fold enrichment (6-mer frequency, TF over GST control) | – | 1.11 fold enrichment (6-mer frequency, TF over GST control) | – | – |
| GGTTAT | 1.07 fold enrichment (6-mer frequency, TF over GST control) | 1.05 fold enrichment (6-mer frequency, TF over GST control) | 1.05 fold enrichment (6-mer frequency, TF over GST control) | 1.1 fold enrichment (6-mer frequency, TF over GST control) | 1.04 fold enrichment (6-mer frequency, TF over GST control) | – |
| TACCCC | 1.11 fold enrichment (6-mer frequency, TF over GST control) | – | 1.02 fold enrichment (6-mer frequency, TF over GST control) | 1.12 fold enrichment (6-mer frequency, TF over GST control) | 1.03 fold enrichment (6-mer frequency, TF over GST control) | 1.19 fold enrichment (6-mer frequency, TF over GST control) |
| CAACCG | 1.2 fold enrichment (6-mer frequency, TF over GST control) | 1.02 fold enrichment (6-mer frequency, TF over GST control) | 1.15 fold enrichment (6-mer frequency, TF over GST control) | – | – | – |
| TCATAC | 1.17 fold enrichment (6-mer frequency, TF over GST control) | – | 1.05 fold enrichment (6-mer frequency, TF over GST control) | 1.09 fold enrichment (6-mer frequency, TF over GST control) | 1.02 fold enrichment (6-mer frequency, TF over GST control) | 1.07 fold enrichment (6-mer frequency, TF over GST control) |
| CTATCA | 1.11 fold enrichment (6-mer frequency, TF over GST control) | – | 1.07 fold enrichment (6-mer frequency, TF over GST control) | 1.01 fold enrichment (6-mer frequency, TF over GST control) | 1.01 fold enrichment (6-mer frequency, TF over GST control) | 1.06 fold enrichment (6-mer frequency, TF over GST control) |
| TTGTCA | 1.13 fold enrichment (6-mer frequency, TF over GST control) | – | 1.06 fold enrichment (6-mer frequency, TF over GST control) | 1.05 fold enrichment (6-mer frequency, TF over GST control) | – | 1.21 fold enrichment (6-mer frequency, TF over GST control) |
| CACATG | 1.14 fold enrichment (6-mer frequency, TF over GST control) | – | – | 1.02 fold enrichment (6-mer frequency, TF over GST control) | – | 1.23 fold enrichment (6-mer frequency, TF over GST control) |
| CAAGTT | 1.03 fold enrichment (6-mer frequency, TF over GST control) | – | 1.02 fold enrichment (6-mer frequency, TF over GST control) | 1.03 fold enrichment (6-mer frequency, TF over GST control) | – | 1.08 fold enrichment (6-mer frequency, TF over GST control) |
| GCCCAA | – | – | 1.08 fold enrichment (6-mer frequency, TF over GST control) | – | – | 1.07 fold enrichment (6-mer frequency, TF over GST control) |
| TCATGT | – | – | 1.12 fold enrichment (6-mer frequency, TF over GST control) | 1.01 fold enrichment (6-mer frequency, TF over GST control) | – | 1.08 fold enrichment (6-mer frequency, TF over GST control) |
| AGCGCC | 1.02 fold enrichment (6-mer frequency, TF over GST control) | – | 1.02 fold enrichment (6-mer frequency, TF over GST control) | – | – | 1.11 fold enrichment (6-mer frequency, TF over GST control) |
| GTAGCT | 1.07 fold enrichment (6-mer frequency, TF over GST control) | – | – | 1.07 fold enrichment (6-mer frequency, TF over GST control) | 1.02 fold enrichment (6-mer frequency, TF over GST control) | 1.17 fold enrichment (6-mer frequency, TF over GST control) |
